Here are results for 26 targets from the supplement of paper PMC10849652.

Common to all, as to test: log2 fold change, soluble protein after heating vs DMSO (PISA); higher = thermal stabilisation; K562 lysate, 10 uM; active = over 0.2 and 3.5 SD of the protein, either way, in both replicates (recomputed)
Compound in experiment [1]: NCC(=O)Nc1ccc(-n2nc(C(F)(F)F)cc2-c2ccc3c(ccc4ccccc43)c2)cc1
A digest of the protocol: (§1)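 Log-two fold change in thermal stability relative to solvent controls is reported from duplicates. For each sample, crude K562 extract from dounce-homogenised pellets in PBS pH 7.4 with 1 mM MgCl2, at 1 mg/mL protein, was treated with 10 μM compound for 30 min. Aliquots heated for 3 min across 48°C-58°C were pooled, brought to 0.5% NP-40 at 4°C and cleared at 21,000xg for 90 min. The supernatant was quantified by TMTpro 16plex LC-MS/MS with channel sums equalised.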

Compound in another experiment: O=C(CCCCCCC(=O)Nc1ccccc1)NO [vorinostat]
In outline: as §1

Compound in a further experiment: O=C(O)c1ccc2c(c1)nc(Nc1cccc(Cl)c1)c1ccncc12 [silmitasertib]
In outline: as §1

Compound in experiment [2]: O=C1NC(=O)C(c2cnc3ccccn23)=C1c1cn2c3c(cc(F)cc13)CN(C(=O)N1CCCCC1)CC2
A digest of the protocol:
as §1

Compound in the next experiment: c1cn2cc(-c3ccc4cn[nH]c4c3)nc(Nc3ccc(N4CCOCC4)cc3)c2n1 [entospletinib]
A digest of the protocol:
as §1

Targets with a hit are over-represented here; the source holds about 8,800 in all. About 0.5% of all pairs of compound and target were hits. Unmarked numbers belong to inactive results.

UniProt Q00987, sequence (Q00987 whole entry, looked up): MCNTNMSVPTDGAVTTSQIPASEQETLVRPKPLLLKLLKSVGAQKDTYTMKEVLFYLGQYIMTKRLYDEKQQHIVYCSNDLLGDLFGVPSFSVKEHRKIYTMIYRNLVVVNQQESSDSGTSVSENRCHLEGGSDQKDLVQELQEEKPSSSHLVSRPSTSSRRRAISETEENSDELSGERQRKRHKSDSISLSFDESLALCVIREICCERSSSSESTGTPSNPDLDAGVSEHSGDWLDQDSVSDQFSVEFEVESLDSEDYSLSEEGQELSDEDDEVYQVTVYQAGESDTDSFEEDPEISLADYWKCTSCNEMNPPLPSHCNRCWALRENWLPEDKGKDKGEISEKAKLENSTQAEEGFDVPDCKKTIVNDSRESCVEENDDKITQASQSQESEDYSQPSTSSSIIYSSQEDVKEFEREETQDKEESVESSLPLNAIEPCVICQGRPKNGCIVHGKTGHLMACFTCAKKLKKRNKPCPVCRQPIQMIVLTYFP
UniProt P52732, sequence (P52732 whole entry, looked up): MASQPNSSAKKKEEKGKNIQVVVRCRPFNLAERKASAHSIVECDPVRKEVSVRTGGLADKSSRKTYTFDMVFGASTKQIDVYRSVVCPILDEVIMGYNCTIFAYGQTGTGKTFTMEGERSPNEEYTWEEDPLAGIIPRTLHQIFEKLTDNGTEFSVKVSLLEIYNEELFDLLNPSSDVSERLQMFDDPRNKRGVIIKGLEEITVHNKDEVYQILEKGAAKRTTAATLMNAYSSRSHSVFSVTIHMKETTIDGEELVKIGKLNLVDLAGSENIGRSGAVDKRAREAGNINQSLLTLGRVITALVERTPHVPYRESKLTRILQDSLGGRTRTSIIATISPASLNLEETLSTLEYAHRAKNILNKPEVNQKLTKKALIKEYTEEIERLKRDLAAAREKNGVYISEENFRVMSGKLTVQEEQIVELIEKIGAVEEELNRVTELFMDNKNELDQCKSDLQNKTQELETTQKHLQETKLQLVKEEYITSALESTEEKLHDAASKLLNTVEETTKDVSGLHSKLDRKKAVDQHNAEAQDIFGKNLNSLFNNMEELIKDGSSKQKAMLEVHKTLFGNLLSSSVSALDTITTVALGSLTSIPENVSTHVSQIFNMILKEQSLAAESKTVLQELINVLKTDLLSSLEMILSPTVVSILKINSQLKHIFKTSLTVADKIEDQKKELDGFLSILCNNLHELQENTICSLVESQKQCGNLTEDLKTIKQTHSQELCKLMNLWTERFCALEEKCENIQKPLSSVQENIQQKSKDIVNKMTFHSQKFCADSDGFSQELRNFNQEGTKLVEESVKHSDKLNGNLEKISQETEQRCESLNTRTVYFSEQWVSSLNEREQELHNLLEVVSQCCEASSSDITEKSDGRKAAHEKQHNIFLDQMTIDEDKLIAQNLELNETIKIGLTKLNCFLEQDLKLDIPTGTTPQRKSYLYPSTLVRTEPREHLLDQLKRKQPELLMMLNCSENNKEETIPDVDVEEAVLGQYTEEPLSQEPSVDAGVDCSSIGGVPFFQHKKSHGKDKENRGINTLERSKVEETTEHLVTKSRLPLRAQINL
UniProt Q9BVG8, sequence (Q9BVG8 whole entry, looked up): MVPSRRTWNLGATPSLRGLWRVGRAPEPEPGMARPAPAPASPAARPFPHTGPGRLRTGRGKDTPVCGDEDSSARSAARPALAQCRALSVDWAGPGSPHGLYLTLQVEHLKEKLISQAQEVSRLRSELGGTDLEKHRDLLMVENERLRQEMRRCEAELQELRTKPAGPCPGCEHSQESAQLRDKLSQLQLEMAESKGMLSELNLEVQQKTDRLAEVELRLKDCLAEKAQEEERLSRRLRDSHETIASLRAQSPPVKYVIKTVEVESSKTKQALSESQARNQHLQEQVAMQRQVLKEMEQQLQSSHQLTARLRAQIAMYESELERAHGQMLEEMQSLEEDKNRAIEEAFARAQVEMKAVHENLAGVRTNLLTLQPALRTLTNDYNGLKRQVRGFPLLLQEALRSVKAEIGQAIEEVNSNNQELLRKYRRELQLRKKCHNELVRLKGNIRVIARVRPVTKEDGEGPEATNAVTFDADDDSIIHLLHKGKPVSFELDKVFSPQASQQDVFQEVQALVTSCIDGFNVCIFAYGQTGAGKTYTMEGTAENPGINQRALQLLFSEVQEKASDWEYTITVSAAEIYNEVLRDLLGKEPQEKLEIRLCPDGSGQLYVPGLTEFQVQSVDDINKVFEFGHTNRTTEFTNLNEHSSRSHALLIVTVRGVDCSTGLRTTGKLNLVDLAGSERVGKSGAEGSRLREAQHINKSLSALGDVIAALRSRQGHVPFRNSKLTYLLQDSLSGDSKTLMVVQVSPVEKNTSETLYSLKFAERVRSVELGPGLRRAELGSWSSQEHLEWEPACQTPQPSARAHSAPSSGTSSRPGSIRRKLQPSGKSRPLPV
UniProt Q5SRI9, sequence (Q5SRI9 whole entry, looked up): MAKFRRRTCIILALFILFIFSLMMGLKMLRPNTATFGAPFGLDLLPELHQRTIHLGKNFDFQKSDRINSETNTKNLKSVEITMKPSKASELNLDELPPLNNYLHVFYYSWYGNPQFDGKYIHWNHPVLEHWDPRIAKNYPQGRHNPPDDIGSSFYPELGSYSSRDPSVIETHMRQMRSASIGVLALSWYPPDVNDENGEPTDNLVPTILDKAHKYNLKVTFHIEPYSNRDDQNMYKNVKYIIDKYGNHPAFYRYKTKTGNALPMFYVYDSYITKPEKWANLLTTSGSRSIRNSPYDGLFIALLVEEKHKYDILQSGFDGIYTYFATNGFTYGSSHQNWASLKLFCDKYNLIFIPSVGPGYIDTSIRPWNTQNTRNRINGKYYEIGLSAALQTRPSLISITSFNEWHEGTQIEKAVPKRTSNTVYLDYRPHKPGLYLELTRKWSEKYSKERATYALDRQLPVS
UniProt Q6ZWT7, sequence (Q6ZWT7 whole entry, looked up): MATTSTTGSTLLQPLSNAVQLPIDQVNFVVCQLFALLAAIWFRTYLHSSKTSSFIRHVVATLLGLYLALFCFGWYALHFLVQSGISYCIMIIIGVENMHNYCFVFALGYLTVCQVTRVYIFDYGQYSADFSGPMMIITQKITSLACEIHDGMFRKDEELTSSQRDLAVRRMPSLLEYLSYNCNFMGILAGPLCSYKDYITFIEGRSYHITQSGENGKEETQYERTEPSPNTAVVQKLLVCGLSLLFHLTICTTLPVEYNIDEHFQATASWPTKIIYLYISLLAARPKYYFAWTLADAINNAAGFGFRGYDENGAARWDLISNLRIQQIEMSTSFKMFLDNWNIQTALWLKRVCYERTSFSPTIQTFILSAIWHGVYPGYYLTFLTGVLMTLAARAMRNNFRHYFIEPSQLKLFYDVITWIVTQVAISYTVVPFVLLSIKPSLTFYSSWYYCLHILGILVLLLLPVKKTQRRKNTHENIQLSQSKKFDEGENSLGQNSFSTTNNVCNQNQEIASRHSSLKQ
UniProt Q7Z3U7, sequence (Q7Z3U7 whole entry, looked up): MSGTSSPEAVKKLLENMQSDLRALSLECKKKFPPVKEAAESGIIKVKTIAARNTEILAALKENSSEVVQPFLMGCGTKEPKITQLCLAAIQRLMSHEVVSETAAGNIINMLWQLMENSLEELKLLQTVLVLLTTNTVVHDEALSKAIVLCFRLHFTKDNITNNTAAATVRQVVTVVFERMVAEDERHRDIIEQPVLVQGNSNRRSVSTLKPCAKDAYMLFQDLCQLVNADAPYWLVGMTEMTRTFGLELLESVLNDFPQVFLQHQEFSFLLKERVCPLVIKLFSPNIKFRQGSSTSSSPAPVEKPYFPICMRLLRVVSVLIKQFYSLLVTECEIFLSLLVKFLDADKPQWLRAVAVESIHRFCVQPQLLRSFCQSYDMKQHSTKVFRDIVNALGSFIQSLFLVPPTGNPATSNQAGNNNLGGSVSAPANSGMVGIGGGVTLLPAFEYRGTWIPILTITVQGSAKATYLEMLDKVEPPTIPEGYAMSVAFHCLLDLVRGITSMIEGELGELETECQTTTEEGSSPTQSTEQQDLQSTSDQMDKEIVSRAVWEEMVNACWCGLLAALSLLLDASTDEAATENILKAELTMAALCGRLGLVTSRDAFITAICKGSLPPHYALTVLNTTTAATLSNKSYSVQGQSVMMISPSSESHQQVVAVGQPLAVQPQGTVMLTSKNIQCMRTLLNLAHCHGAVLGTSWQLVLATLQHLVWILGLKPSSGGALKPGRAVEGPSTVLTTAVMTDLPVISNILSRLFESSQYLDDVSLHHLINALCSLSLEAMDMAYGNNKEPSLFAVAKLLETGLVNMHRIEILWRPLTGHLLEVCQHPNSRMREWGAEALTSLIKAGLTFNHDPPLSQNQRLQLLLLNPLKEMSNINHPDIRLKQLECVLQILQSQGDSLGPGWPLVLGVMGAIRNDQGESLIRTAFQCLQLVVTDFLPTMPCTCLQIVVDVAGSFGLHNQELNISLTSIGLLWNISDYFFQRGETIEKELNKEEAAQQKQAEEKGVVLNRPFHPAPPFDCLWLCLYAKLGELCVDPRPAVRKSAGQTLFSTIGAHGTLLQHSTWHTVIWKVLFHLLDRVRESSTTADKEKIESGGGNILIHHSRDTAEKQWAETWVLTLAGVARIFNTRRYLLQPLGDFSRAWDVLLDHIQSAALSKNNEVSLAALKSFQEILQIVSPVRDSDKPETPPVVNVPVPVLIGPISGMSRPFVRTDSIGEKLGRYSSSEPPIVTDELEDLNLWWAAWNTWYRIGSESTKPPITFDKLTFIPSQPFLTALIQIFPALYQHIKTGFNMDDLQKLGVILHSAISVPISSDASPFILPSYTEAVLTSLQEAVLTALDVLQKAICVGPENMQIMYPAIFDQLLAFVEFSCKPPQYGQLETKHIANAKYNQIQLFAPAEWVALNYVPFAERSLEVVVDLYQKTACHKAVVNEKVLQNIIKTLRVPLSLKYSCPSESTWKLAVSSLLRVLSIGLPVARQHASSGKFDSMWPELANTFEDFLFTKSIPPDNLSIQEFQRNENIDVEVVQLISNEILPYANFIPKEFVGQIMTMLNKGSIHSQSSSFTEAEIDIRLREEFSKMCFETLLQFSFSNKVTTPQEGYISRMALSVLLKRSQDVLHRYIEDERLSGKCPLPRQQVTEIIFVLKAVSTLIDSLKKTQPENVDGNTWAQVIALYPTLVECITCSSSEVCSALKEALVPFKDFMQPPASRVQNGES

As for KIF11 (UniProt P52732), the log2 fold change is -0.013 in experiment [1]; -0.252 (active) in the experiment with vorinostat; 0.016 with silmitasertib; -0.033 in experiment [2]; 0.001 with entospletinib.
Consider MANEA (UniProt Q5SRI9), for which the log2 fold change in experiment [1] was 0; in the experiment with vorinostat, 0.217; with silmitasertib, -0.103; in experiment [2], -0.047; with entospletinib, 0.055.
For the target KNOP1 (UniProt Q1ED39), the log2 fold change in experiment [1] was 0.019; in the experiment with vorinostat it was 0.063; with silmitasertib, 0.005; in experiment [2] it was 0.03; in the experiment with entospletinib it was -0.035.
Turning to LUZP1 (UniProt Q86V48), the log2 fold change in experiment [1] is 0.094; with vorinostat it was -0.248 (active); with silmitasertib, 0.129; in experiment [2], 0.022; with entospletinib it was -0.03.
As for KPNA4 (UniProt O00629), the log2 fold change in experiment [1] is 0.006; in the experiment with vorinostat, 0.047; with silmitasertib, 0.024; in experiment [2], 0.02; in the experiment with entospletinib, 0.021.
MORF4L1 isoform 2 (UniProt Q9UBU8): the log2 fold change was 0.013 in experiment [1]; 0.058 in the experiment with vorinostat; -0.002 with silmitasertib; 0.015 in experiment [2]; 0.018 in the experiment with entospletinib.
The like results for MAP4K5 (UniProt Q9Y4K4) were, in that order, -0.072, -0.218, -0.008, -0.07 and 0.
For the target MORC3 (UniProt Q14149), the log2 fold change was 0.008 in experiment [1]; -0.303 (active) with vorinostat; -0.01 with silmitasertib; 0.005 in experiment [2]; 0.009 in the experiment with entospletinib.
The like results for MBOAT2 (UniProt Q6ZWT7) were, in that order, -0.017, 0.13, 0.024, 0.005 and -0.092.
With MCU (UniProt Q8NE86), the log2 fold change is -0.037 in experiment [1]; 0.04 in the experiment with vorinostat; 0 in the experiment with silmitasertib; -0.072 in experiment [2]; -0.016 in the experiment with entospletinib.
For the target MCMBP (UniProt Q9BTE3), the log2 fold change in experiment [1] is -0.01; with vorinostat, -0.415 (active); with silmitasertib, 0.028; in experiment [2], -0.013; with entospletinib it was -0.007.
For MON2 isoform 5 (UniProt Q7Z3U7), the log2 fold change is 0.021 in experiment [1]; -0.525 (active) in the experiment with vorinostat; 0.021 in the experiment with silmitasertib; 0 in experiment [2]; 0.005 with entospletinib.
In the case of KIFC3 isoform 6 (UniProt Q9BVG8), the log2 fold change in experiment [1] is 0.03; with vorinostat, -0.025; with silmitasertib, -0.124; in experiment [2], 0.119; with entospletinib, -0.063.
In the case of MAD2L1BP isoform 3 (UniProt Q15013), the log2 fold change was -0.026 in experiment [1]; -0.299 (active) with vorinostat; -0.019 with silmitasertib; 0.008 in experiment [2]; 0 with entospletinib.
Regarding LPCAT1 (UniProt Q8NF37), the log2 fold change was -0.011 in experiment [1]; 0.027 in the experiment with vorinostat; -0.076 with silmitasertib; -0.026 in experiment [2]; -0.057 with entospletinib.
With MRPL35 (UniProt Q9NZE8), the log2 fold change in experiment [1] was -0.229; with vorinostat, -0.159; with silmitasertib, 0.04; in experiment [2] it was 0.013.
MINDY1 isoform 3 (UniProt Q8N5J2): the log2 fold change in experiment [1] was -0.097; in the experiment with vorinostat, -0.186; in the experiment with silmitasertib, 0.144; in experiment [2], 0.166; with entospletinib it was -0.052.
Taken in the same sequence, the figures for MED8 isoform 2 (UniProt Q96G25) were 0.019, 0.037, -0.012, -0.026 and 0.
Take LRWD1 (UniProt Q9UFC0): the log2 fold change was -0.022 in experiment [1]; -0.322 (active) with vorinostat; -0.008 with silmitasertib; -0.011 in experiment [2]; 0.006 with entospletinib.
In the case of MRPL28 (UniProt Q13084), the log2 fold change in experiment [1] is 0.002; with vorinostat it was -0.037; with silmitasertib, 0.022; in experiment [2], 0.044; with entospletinib it was 0.129.
For MDM2 isoform 11 (UniProt Q00987), the log2 fold change in experiment [1] was -0.137; with vorinostat, -0.062; with silmitasertib, 0; in experiment [2], -0.039.
As for MED16 (UniProt Q9Y2X0), the log2 fold change in experiment [1] was -0.005; with vorinostat, -0.354 (active); in the experiment with silmitasertib, 0.052; in experiment [2], -0.022; with entospletinib it was 0.016.
MEX3A (UniProt A1L020): the log2 fold change in experiment [1] was -0.106.
For the target LRPPRC (UniProt H7C3W8), the log2 fold change in experiment [1] was 0.792.
With MCMBP isoform 2 (UniProt Q9BTE3), the log2 fold change in experiment [1] was -0.153; with vorinostat it was -0.413; in the experiment with silmitasertib, -0.092; in experiment [2] it was 0.064; with entospletinib it was -0.654.
Taken in the same sequence, the figures for METTL2A (UniProt Q96IZ6) were 0.033, -0.28 (active), -0.005, 0.058 and -0.003.
